Results on six molecules are retold here after ChEMBL document CHEMBL4513145, “CO-ADD screening of Biotechnology Research Centre (C.R.B.t) (Algeria) compounds”.

A word on the Inhibition: it is the drop in the measured response relative to a control, in per cent.

The structures appear in SMILES notation. “And” between values parts separate entries of the source, which are not always exact repeats. Equal values may be shown once. Entries with a potency or affinity are not part of this list.

In one assay the test system is Klebsiella pneumoniae. The conditions noted are these: Concentration 32 ug.mL-1, ASSAY_TEST Inhibition of Bacterial Growth, detection method Absorption (OD600), MEDIA CAMHB, plate type 384well, NBS, CORNING #3640, time 18 hr.
For another assay, the system named is Cryptococcus neoformans. The following applies: Concentration 32 ug.mL-1, ASSAY_TEST Inhibition of Fungal Growth, detection method Resazurin, Absorption (OD600-OD570), plate type 384well, NBS, CORNING #3640. For orientation: Alamar Blue is a resazurin reagent that responds to reducing activity.
For the next assay, the system named is Candida albicans. The following applies: 32 ug/mL.

As to `CC1CN(S(=O)(=O)c2ccc([N+](=O)[O-])cc2)N(C(=O)OC(C)(C)C)C1=O` (stereo unspecified), the Inhibition is 7.28% and 7.49% and 8.98% in the assay on Klebsiella pneumoniae (32 ug/mL); -7.3% and -1.18% and -10.38% with Cryptococcus neoformans (32 ug/mL).
On to `CC1C(O)N(C(=O)OC(C)(C)C)N(S(=O)(=O)c2ccc([N+](=O)[O-])cc2)C1C` (stereo unspecified), for which the figures for the Inhibition in the assay with Klebsiella pneumoniae, with Candida albicans and in the assay on Cryptococcus neoformans were 8.57%, 3.18% and -8.51%, respectively.
In the case of `CC(C)(C)OC(=O)N1C(O)C2CCCC2N1S(=O)(=O)c1ccc([N+](=O)[O-])cc1` (stereo unspecified), the Inhibition is -0.3% in the assay on Klebsiella pneumoniae, 1.02% in the assay with Candida albicans and -8.39% in the assay on Cryptococcus neoformans.
As to `Cc1ccc(S(=O)(=O)N2CC(Cc3ccccc3)C(=O)N2S(=O)(=O)c2ccc(C)cc2)cc1` (stereo unspecified), the Inhibition in the assay on Klebsiella pneumoniae (32 ug/mL) was -3.35% and -1.6%; in the assay on Cryptococcus neoformans (32 ug/mL), -1.01% and -2.47%.
Consider `O=C(OCc1ccccc1)N1CC(Cc2ccccc2)C(O)O1` (stereo unspecified), for which the results for the Inhibition in the assay on Klebsiella pneumoniae, with Candida albicans and in the assay on Cryptococcus neoformans were 0%, 12.9% and 9.21%, respectively.
For `O=C1ON(C(=O)OCc2ccccc2)CC1Cc1ccccc1` (stereo unspecified), the Inhibition in the assay on Klebsiella pneumoniae (32 ug/mL) was 2.56% and 10.07%; with Candida albicans it was 4.94% and 2.48%; in the assay on Cryptococcus neoformans (32 ug/mL) it was 7.64% and 2.52%.
